Reference: ChEMBL document CHEMBL4513216, “Probing the Open Global Health Chemical Diversity Library for Multistage-Active Starting Points for Next-Generation Antimalarials” (ACS Infect Dis, 2020)
About 8,600 (12%) of roughly 69,000 compounds showed an effect of 50% or more. The sample holds strong results, similar compounds and a random draw of the others, so the mix is not that of the screen.

Each molecule was assayed on Plasmodium berghei (assay: Screen against P. berghei liver stage (PbLuc), transformed with Luciferase, at 10uM). Details: tested at 10 uM.
Format: functional, HepG2

Row | Compound | INHIBITION [%]
1 | COCc1nc(CNC2CCCc3c2cnn3C(C)(C)C)cs1 (stereo unspecified) | 2.02
2 | CN(C)C(=O)CN1CCN(C(=O)c2cnn(-c3ccccc3Cl)c2)CC1 | -2.33
3 | CCn1ncc2c1CCCC2NCc1cc(C)ccc1OC (stereo unspecified) | 9.14
4 | CC(O)(CNc1ccc(Cl)c(C#N)n1)c1ccccc1 (stereo unspecified) | -25
5 | Cn1nc(C(=O)NC2CC2)cc1NC(=O)C1CC1 | 75.3
6 | O=C(NS(=O)(=O)c1ccc(Cl)cc1F)c1cccc2c1OCCO2 | 50
7 | Cc1cc(N2CCCN3CCC[C@H]3C2)n2nc(C)c(C)c2n1 | 48.1
8 | CCN(CC)CC1CN(Cc2cccc(C#N)c2)Cc2nccn2C1 (stereo unspecified) | -16.9
9 | Cc1nc(C)c(C(=O)N2CCc3ccc(F)cc3C2C)o1 (stereo unspecified) | -11.6
10 | COCCNc1cc(-c2ccccc2S(N)(=O)=O)c2cc[nH]c2n1 | 23
11 | COCCN1CCCC12CCN(C(=O)CC1CCCC1)CC2 | 32.4
12 | CC(C)c1noc(C(C)S(=O)(=O)CC(=O)N2CCCC2)n1 (stereo unspecified) | 37.9
13 | c1ccc(N2CCOC3(CCCN(c4nncs4)C3)C2)nc1 (stereo unspecified) | 3.95
14 | Cn1cc(CN2C[C@@H]3COC[C@]3(C(=O)NCc3cccs3)C2)cn1 | 28.3
15 | c1cncc(-c2noc(CNC3CCCN(c4cccnn4)C3)n2)c1 (stereo unspecified) | 8.66
16 | O=C1CCC2(CCN(S(=O)(=O)c3ccccc3)CC2)N1CC1CC1 | -51.6
17 | CCN1Cc2ccccc2CC2(CCN(C)CC2)C1=O | 26.5
18 | O=C(N[C@@H]1CCN(Cc2cc3ccccc3s2)C[C@H]1O)c1cccnc1 | 22

Row | Compound | INHIBITION [%]
19 | CCC(=O)Nc1nnc2n(Cc3cccc(OC)c3)[nH]c(C)c1-2 | -31
20 | CN(C(=O)C1CCOCC1)[C@@H]1CCC[C@@H](N2CCOCC2)[C@@H]1O | 38.2
21 | CC(=O)NCc1cccc(-n2ccnc2-c2cccc(C(=O)O)c2)c1 | 62.1
22 | Cc1cnc(CN(Cc2ccc(Cl)s2)C2CCN(C)C2)o1 (stereo unspecified) | 51.2
23 | NC(=O)c1ccc(N2CCCCC2)c(NC(=O)c2cc(Br)ccc2Cl)c1 | 81.2
24 | Cc1cccc(C(=O)N2CCC[C@]3(C[C@@H](OCC4CC4)CO3)C2)n1 | 52
25 | c1nc2c(c(NC3CCc4ncnn4C3)n1)CCC2 (stereo unspecified) | 76.7
26 | CNc1snc(C)c1C(=O)N1CCCC(n2nc(C)nc2C)C1 (stereo unspecified) | 19.4
27 | COc1c(CNCc2ccnc(N(C)C)c2)c(C(C)C)nn1C | 9.47
28 | c1cnc(C2CCCN(Cc3ccsc3)C2)cn1 (stereo unspecified) | 25.4
29 | CN(Cc1ccc(Cl)s1)C(=O)Nc1ccc(N(C)C)nc1 | 58.8
30 | CC(C)Oc1cccc(CNC(=O)NC(C)(C(=O)O)c2ccco2)c1 (stereo unspecified) | 14.4
31 | Cc1nc2n(n1)CC(Nc1ncnc3c1CCC3)CC2 (stereo unspecified) | 41.5
32 | Cc1ccc(C(=O)N2CC(C(N)=O)O[C@H](C)C2)c(F)c1 (stereo partly specified) | -110
33 | COCCN1CCO[C@@H]2CN(C(=O)c3ccc4[nH]ccc4c3)CC[C@@H]2C1 | 1.36
34 | CC(C)CN1CCC2(Cc3ccccc3NC2=O)C1 (stereo unspecified) | 58.7
35 | Cc1nc(C2(NCC(=O)NCCc3cccs3)CCCC2)no1 | -81.3
36 | Cc1cc(C[C@@H]2COC[C@H]2NCc2ccc(Br)s2)on1 | 31.8
